KDM4E inh: qHTS Assay for Inhibitors of Human Jumonji Domain Containing 2E (JMJD2E); JMJD2E catalytic domain, FDH-coupled NADH fluorescence (FDH is formaldehyde dehydrogenase); Potency, µM (highest dose often 57.1 µM), hits mostly inhibitors; 230,000 tested, 1.6% active; active = well fitted inhibition curve with a large enough effect, not every such curve was filed as active; inconclusive = small, poorly fitted or top-dose-only effect, or another doubt; inactive = no such curve, though single readings can be large or run the other way; also: nearly all actives have a fitted effect of over 50% in size
Target sequence (B2RXH2 1-337 limits assumed): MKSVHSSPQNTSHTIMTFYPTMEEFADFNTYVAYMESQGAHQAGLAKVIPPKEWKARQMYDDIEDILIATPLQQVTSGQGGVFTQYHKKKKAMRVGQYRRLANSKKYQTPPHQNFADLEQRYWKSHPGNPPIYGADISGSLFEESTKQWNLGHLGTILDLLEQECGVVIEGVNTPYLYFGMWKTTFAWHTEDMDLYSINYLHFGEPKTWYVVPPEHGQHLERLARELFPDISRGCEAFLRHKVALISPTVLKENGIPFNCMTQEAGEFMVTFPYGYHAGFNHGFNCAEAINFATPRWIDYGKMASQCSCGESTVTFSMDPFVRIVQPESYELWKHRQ
VDR inh: Inhibitors of the vitamin D receptor (VDR): qHTS; 400,000 tested, 0.93% active; Potency, µM, hits mostly inhibitors; Vitamin D3 receptor (Homo sapiens), P11473; VDR-SRC2-3 peptide fluorescence polarization, 2 h
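FP read-out; VDR + SRC2-3 coactivator peptide; 23 nl compound by pintool; 2 h RT incubation; reagents held at 4 deg C, protected from light.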
GoLoco inh red: qHTS Assay for Inhibitors of RGS12 GoLoco Motif Activity (Red Fluorophore); Guanine nucleotide-binding protein G(i) subunit alpha-1 (Homo sapiens), P63096; Gai1:RGS12 GoLoco peptide FP, rhodamine, 10 min; Potency, µM (doses to about 61.6 µM), usual class: inhibitors; 230,000 tested, 0.44% active; AID 880, 2007; active = well fitted inhibition curve with a large enough effect, not every such curve was filed as active; inactive = no such curve, though single readings can be large or run the other way; also: nearly all actives have a fitted effect of over 30% in size
Target sequence (P63096 whole entry, looked up): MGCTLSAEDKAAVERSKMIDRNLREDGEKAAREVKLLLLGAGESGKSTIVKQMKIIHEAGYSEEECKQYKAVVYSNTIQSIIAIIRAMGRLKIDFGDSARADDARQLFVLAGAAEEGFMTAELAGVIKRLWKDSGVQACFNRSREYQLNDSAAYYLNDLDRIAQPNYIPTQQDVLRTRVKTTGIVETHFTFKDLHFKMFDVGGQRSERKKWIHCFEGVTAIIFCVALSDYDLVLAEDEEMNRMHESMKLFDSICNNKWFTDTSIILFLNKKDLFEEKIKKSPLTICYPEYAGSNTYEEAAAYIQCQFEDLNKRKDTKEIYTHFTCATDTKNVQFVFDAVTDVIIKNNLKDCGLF
FBPA coupling cs: qHTS Assay for Inhibitors of Fructose-1,6-bisphosphate Aldolase from Giardia Lamblia: Coupling assay counterscreen; coupling enzyme system counterscreen, AmpLite Red fluorescence; activity change, negative = inhibition, % at 58.2 µM, hits read low; 290,000 tested, 0.67% active; AID 2472, 2010; in the data active = activity change below about -30%
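Activity here indicates interference with the coupling reaction, not aldolase inhibition. Compounds at 57.5 uM final met coupling enzymes for 10 min at RT; substrate and AmpLite Red detection followed, with a 525/598 nm fluorescence read after 20 min.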
HTT cytoprotect: qHTS Multiplex Assay to Identify Dual Action Probes in a Cell Model of Huntington: Cytoprotection (ATP); PC12 HTT-Q103 induced, cytoprotection, ATP luminescence, 40 h; 230,000 tested, 0.14% active; AID 1471, 2008; Potency, µM (titrated, usually from 56.4 µM), most hits filed as activators; also: nearly all actives have a fitted effect of over 45% in size
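Readout: ATPlite luminescence (ATP level). Model: stable PC12, inducible Htt exon1 Q103-GFP. Inducer: tebufenozide, 100 nM final. Compounds: dose series. No G418 in medium.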
HttQ103 aggreg: qHTS Multiplex Assay to Identify Dual Action Probes in a Cell Model of Huntington: Aggregate Formation (GFP). PC12 HttQ103-GFP aggregates, Acumen cytometry, 40 h. Potency, µM (series often up to 46.1 µM), actives largely listed as inhibitors. 220,000 tested, 1.1% active. AID 1688, 2009; also: nearly all actives have a fitted effect of over 60% in size
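PC12/HTTQ103-GFP, ecdysone-inducible; teb 100 nM; cpd qHTS titration; GFP aggregates read on laser cytometer, Ex 488/Em 500-530 nm.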
A number is an active result; . = inactive; ? = inconclusive; / = no result shown; [ ] = another dose, or the depositor's remark. Most compounds without a hit are left out; they make up all but 2.3% or so of the library. Unless noted, calls follow the shape of the dose curve; as a rule, active = well fitted curve in the direction sought with a large enough effect; inconclusive = small, poorly fitted or top-dose-only effect, or another doubt; inactive = no such curve, though single readings can be large; an effect the other way counts as inactive or inconclusive.

SMILES | KDM4E inh | VDR inh | GoLoco inh red | FBPA coupling cs | HTT cytoprotect | HttQ103 aggreg
CCCCn1c(C)cc2c(c1=O)C1O[C@](c3ccsc3)(Cc3ccccc31)O2 | / | / | / | . | / | /
C=CCCC1CN(CCCC)S(=O)(=O)c2c(F)cccc2O1 (stereo unspecified) | / | 89µM | / | / | / | /
O=C(O)c1cc2c(cc1S(=O)(=O)O)[C@H]1[C@@H](C3[C@H]2[C@@]2(Cl)C(Cl)=C(Cl)C3(Cl)C2(Cl)Cl)[C@]2(Cl)C(Cl)=C(Cl)C1(Cl)C2(Cl)Cl (stereo partly specified) | / | / | .[14.2 µM] | / | / | /
Cc1[nH]n(-c2cccc3ccccc23)c(=O)c1/C=N/NC(=O)c1cccc([N+](=O)[O-])c1 | ? | . | . | . | .[10 µM] | 10µM
O=C1c2ccccc2C(=O)c2c1cccc2N(CCO)CCO | / | . | / | . | / | /
CCOC(=O)/C(=C/c1ccc(OC(=O)c2ccccc2)cc1)C(C)=O | 7.94µM | ? | . | . | / | .
COc1ccc(-c2noc(CN(C(=O)C(C)Oc3ccc(C)cc3)C(C)C)n2)cc1 (stereo unspecified) | / | . | / | / | / | /
CC1(C)CC(=O)C(C(C#Cc2ccccc2)C2=C(O)CC(C)(C)CC2=O)=C(O)C1 | . | 22µM | . | / | . | .
O=C(NC1CCCCC1)C(c1ccc(F)cc1)N(Cc1ccco1)C(=O)Cn1nnc2ccccc21 (stereo unspecified) | . | . | . | . | . | .
O=C(CCS(=O)(=O)c1ccc(Br)cc1)NCc1ccc(F)cc1 | / | ? | / | . | / | /
Cc1ccc(F)cc1CNC(=O)c1cc(COc2ccc3ncccc3c2)on1 | . | . | . | . | . | 13µM
Cc1onc(C(=O)Nc2sc3c(c2C(N)=O)CCCC3)c1[N+](=O)[O-] | . | 79.4µM | . | . | .[10 µM] | .[9.22 µM]
O=S(=O)(c1ccccc1)N1CCN(S(=O)(=O)c2ccccc2)CC1 | / | . | / | / | / | /
CN(C)c1ccc(N2CN=C3SCC(=O)N3C2)cc1 | ? | ? | . | -51 | . | ?
CN(C)Cc1c(O)ccc2ccccc12 | ? | . | . | . | .[10 µM] | .[9.22 µM]
O=C1Nc2ccccc2C1=Nc1ccc(Br)cc1 | / | 22µM | / | . | / | /
COc1ccc(S(=O)(=O)N2CCN(c3cc(-c4ccccc4)nc4ncnn34)CC2)cc1 | ? | . | . | . | .[10 µM] | 12.6µM
N#Cc1ccc(C(=O)NC2CCCCCCC2)cc1 | / | . | / | . | / | /
CCN(CC)c1ccc(NC(=O)c2cccc(OC)c2)c(C)c1 | . | . | . | . | . | ?
O=C(N/N=C/c1ccc(OCc2ccccc2)cc1)c1cc[n+](Cc2ccccc2)cc1 | 32µM | . | / | . | .[10 µM] | .
O=C(CS(=O)Cc1ccco1)NCC=CCOc1cc(CN2CCCCC2)ccn1 (stereo unspecified) | / | ? | / | / | . | .
O=C1C(Nc2ccccc2)=C/C(=N/S(=O)(=O)c2cccs2)c2ccccc21 | ? | . | . | -38 | .[10 µM] | 6.3µM
O=C(Nc1ccc2c(c1)OCO2)Nc1ccc2c(c1)OCO2 | . | . | . | . | / | /
CC(=O)Nc1ccc(S(=O)(=O)Oc2cccc(/C=C3\SC(N)=NC3=O)c2)cc1 | . | 35µM | . | . | . | .
CC(=O)N1c2ccc(S(=O)(=O)N(C)C3CCCCC3)cc2CC1C (stereo unspecified) | / | . | / | / | / | /
SMILES | KDM4E inh | VDR inh | GoLoco inh red | FBPA coupling cs | HTT cytoprotect | HttQ103 aggreg
COc1cc(NS(=O)(=O)c2ccc3c(c2)C(C)(C)C(=O)N3C)cc(OC)c1 | / | . | / | . | / | /
Cc1ccc(N2C(=O)c3ccccc3C2C(=O)c2cc(C)ccc2O)cc1 (stereo unspecified) | ? | . | . | . | .[10 µM] | .
CC1(N=Cc2cc(Cl)ccc2O)COP(=O)(Nc2ccccc2)OC1 (stereo unspecified) | / | . | / | / | / | /
CCCCNc1sc(S(=O)(=O)CC)nc1S(=O)(=O)c1ccc(C)cc1 | / | . | / | / | / | /
CCSc1nnc(NC(=O)CSc2nc3c(c(=O)n2CC)SC(C)C3)s1 (stereo unspecified) | . | . | . | . | . | 12.6µM
Cc1cccc(N2CCN(C(=O)Cn3sc4nc(C)cc(C)c4c3=O)CC2C)c1 (stereo unspecified) | ? | 15.8µM | 1.41µM | . | . | .
CCOC(=O)c1cc2n(c1/N=C/N(C)C)-c1ccccc1C2=O | ? | . | 25.1µM | -35.4 | .[10 µM] | .
CSCCC1NC(=O)N(C(C)C(=O)Nc2cc(Cl)cc(Cl)c2)C1=O (stereo unspecified) | . | . | . | . | . | .
Cc1cc(C)nc(SCCN(C)C)n1 | . | . | . | . | .[10 µM] | .[9.22 µM]
COc1ccc(C(=O)C(CN2CCCC2)c2ccccc2)cc1 (stereo unspecified) | . | ? | . | . | / | .[9.22 µM]
CCc1[nH]nc2c1C(C(C)C)C(C#N)=C(N)O2 (stereo unspecified) | . | . | . | . | .[10 µM] | 11µM
O=C(CCN1CCCC1Cc1ccccc1)c1ccc2c(c1)OCCO2 (stereo unspecified) | . | 35µM | . | . | . | .
COc1cc(/C=C/c2sc3ccccc3[n+]2CCCS(=O)(=O)[O-])ccc1O | . | . | . | -34 | . | ?
CCN(CC)c1ccc2c(c1)oc(=O)c1c(Cl)cc(=O)oc12 | . | ? | . | . | . | 12.6µM
COc1ccc(CC(=O)Oc2ccc(F)cc2)cc1 | / | . | / | . | / | /
CCOC(=O)C1=C(C)NC(C)=C(C(=O)OCC)C1C(=O)OCC(=O)N(CC)C1CCS(=O)(=O)C1 (stereo unspecified) | ? | . | . | . | . | .
CC(/C=N/Nc1nnc(C)c(=O)[nH]1)=C\c1ccccc1 | . | . | . | . | . | .
CCN(CC)Cc1ccc(Nc2ccnc3cc(Cl)ccc23)cc1O | . | . | . | . | 14µM | /
COc1ccc(S(=O)(=O)N(C(C)=O)c2ccc3oc(=O)sc3c2)cc1 | . | 79µM | . | . | .[10 µM] | ?
O=[N+]([O-])c1cc2oc3c(c2c(C=NCc2ccncc2)c1O)CCCC3 | 28µM | ? | . | -32 | .[10 µM] | .
Fc1cc(F)c(F)c(SCCc2ccncc2)c1F | ? | 50µM | . | . | . | .
